Results taken from PubChem BioAssay (EPA / NIEHS).
“And” between values parts separate entries of the source, which are not always exact repeats. Identical values can stand only once. Records with an inconclusive call do not appear. Some structures have more than one record in an assay (separate samples or runs), and their calls can disagree. The source made the active and inactive calls. The calls were made as follows, unless noted: active = hit-call score of the fitted dose curve at least 0.9, where 1 is the maximum; inconclusive = response in the unintended direction; inactive = score below 0.9.

Experiments:
[1] = target: rat Peripheral-type Benzodiazepine Receptor (PBR), Tspo (gene 24230) (UniProt P16257); test: NVS_MP_rPBR: NovaScreen (NVS) Membrane Protein Assay for rat Peripheral-type Benzodiazepine Receptor (PBR) (AID 2283335)
Chain of rat Peripheral-type Benzodiazepine Receptor (PBR), Tspo (gene 24230) (P16257 whole entry, looked up): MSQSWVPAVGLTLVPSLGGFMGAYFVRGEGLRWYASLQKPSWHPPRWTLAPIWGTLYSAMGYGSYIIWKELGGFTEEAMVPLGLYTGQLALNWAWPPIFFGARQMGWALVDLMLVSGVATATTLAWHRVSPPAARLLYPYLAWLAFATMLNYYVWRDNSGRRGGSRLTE
Procedure, shortened: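 Single-concentration duplicate screening at 25 uM preceded concentration-series retesting of actives. Binding of a specific radioligand to rat kidney membrane PBR was read by filtration radiodetection after 1 h, with plate-wise positive and negative controls.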

[2] = target: chimpanzee Androgen Receptor (AR), AR (gene 747460) (UniProt O97775); test: NVS_NR_cAR: NovaScreen (NVS) Nuclear Receptor Binding Assay for chimpanzee Androgen Receptor (AR) (AID 2283346);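 also: radioligand displacement from AR measured by scintillation counting in a cell-free assay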
Chain of chimpanzee Androgen Receptor (AR), AR (gene 747460) (O97775 whole entry, looked up): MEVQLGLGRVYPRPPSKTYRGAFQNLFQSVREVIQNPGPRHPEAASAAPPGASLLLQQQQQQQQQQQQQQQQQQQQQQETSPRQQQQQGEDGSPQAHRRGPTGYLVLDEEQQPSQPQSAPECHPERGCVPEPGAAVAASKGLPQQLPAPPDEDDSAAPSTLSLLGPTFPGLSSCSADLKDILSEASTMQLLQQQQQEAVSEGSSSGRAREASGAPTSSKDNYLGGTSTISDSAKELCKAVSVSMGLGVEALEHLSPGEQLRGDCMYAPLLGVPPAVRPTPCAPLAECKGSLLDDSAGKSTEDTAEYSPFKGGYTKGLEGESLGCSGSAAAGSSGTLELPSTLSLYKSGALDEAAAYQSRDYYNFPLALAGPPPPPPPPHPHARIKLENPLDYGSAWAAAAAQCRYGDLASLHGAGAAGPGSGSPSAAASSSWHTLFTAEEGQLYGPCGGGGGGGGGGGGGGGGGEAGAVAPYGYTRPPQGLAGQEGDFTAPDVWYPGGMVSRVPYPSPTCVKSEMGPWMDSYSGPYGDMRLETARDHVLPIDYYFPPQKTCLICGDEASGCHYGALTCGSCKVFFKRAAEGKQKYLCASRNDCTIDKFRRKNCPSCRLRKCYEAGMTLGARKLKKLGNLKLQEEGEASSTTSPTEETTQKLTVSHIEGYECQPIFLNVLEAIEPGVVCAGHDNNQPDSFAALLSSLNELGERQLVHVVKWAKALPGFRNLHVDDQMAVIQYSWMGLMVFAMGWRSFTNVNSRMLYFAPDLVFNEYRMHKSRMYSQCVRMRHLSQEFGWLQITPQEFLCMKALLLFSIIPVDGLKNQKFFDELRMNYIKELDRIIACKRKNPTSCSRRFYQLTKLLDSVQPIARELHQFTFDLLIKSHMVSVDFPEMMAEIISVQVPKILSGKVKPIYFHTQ
Procedure, shortened: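 Cell-free radioligand displacement using receptor protein extracted from Sf9/Sf21 cells; bound radioligand measured by scintillation counting 72 hours after chemical dosing. Loss of signal versus DMSO baseline indicates binding; primary screen single-concentration in duplicate at 25 uM, actives followed in concentration series.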

[3] = target: Estrogen receptor (Homo sapiens) (UniProt P03372); test: NVS_NR_hER: NovaScreen (NVS) Nuclear Receptor Binding Assay for human Estrogen Receptor (ER) (AID 2283348)
Chain of Estrogen receptor (Homo sapiens) (P03372 whole entry, looked up, the tested form may be a part): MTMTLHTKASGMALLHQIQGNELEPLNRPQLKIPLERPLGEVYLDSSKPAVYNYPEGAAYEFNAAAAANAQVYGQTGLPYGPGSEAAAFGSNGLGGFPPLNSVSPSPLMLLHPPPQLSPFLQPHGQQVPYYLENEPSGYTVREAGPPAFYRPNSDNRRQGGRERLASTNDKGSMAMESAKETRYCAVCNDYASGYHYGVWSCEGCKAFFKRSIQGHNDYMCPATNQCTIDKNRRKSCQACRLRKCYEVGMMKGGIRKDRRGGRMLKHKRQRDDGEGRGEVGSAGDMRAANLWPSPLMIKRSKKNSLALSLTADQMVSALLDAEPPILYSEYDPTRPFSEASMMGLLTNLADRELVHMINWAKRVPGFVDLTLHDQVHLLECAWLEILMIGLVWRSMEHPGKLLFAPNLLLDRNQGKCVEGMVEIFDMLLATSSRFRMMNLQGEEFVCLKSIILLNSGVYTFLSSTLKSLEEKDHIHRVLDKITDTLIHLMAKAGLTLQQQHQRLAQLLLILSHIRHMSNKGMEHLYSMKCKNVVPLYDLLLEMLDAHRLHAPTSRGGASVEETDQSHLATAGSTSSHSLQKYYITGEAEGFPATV
Procedure, shortened: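 Radiodetection of ligand displacement in a lysate-based, cell-free format using MCF7 extracts, read at 18 hours. Duplicate 25 uM primary testing, then concentration series for actives.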

[4] = target: Estrogen receptor (Homo sapiens) (UniProt P03372); test: OT_ER_ERaERa_1440: Odyssey Thera (OT) 24-hour HEK293T Protein-Complementation Assay for Estrogen Receptor-alpha/-alpha Homodimer (AID 2283349);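 also: hits raise fluorescence above DMSO for agonists and antagonists alike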
Procedure, shortened: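 Stably transfected HEK293T; ERα LBD homodimer PCA. 24 h dosing, fluorescence intensity read, gain-of-signal vs DMSO.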

[5] = target: Estrogen receptor (Homo sapiens) (UniProt P03372); test: OT_ER_ERaERa_0480: Odyssey Thera (OT) 8-hour HEK293T Protein-Complementation Assay for Estrogen Receptor-alpha/-alpha Homodimer (AID 2283351);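 also: rise in fluorescence from reassembled reporter fragments on ERα LBD homodimer in nucleus or whole cell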
Procedure, shortened: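 Measures ERα LBD (aa 310-547) homodimer complementation in stably transfected HEK293T at 8 h post-dose, with fluorescence intensity quantified on a laser scanning cytometer relative to DMSO controls.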

[6] = target: bovine Gamma-Aminobutyric Acid Type A Receptor Agonist (GABAR Agonist), GABRA1 (gene 780973) (UniProt P08219); test: NVS_LGIC_bGABAR_Agonist: NovaScreen (NVS) Ligand-Gated Ion Channel Assay for bovine Gamma-Aminobutyric Acid Type A Receptor Agonist (GABAR Agonist) (AID 2283338)
Chain of bovine Gamma-Aminobutyric Acid Type A Receptor Agonist (GABAR Agonist), GABRA1 (gene 780973) (P08219 whole entry, looked up): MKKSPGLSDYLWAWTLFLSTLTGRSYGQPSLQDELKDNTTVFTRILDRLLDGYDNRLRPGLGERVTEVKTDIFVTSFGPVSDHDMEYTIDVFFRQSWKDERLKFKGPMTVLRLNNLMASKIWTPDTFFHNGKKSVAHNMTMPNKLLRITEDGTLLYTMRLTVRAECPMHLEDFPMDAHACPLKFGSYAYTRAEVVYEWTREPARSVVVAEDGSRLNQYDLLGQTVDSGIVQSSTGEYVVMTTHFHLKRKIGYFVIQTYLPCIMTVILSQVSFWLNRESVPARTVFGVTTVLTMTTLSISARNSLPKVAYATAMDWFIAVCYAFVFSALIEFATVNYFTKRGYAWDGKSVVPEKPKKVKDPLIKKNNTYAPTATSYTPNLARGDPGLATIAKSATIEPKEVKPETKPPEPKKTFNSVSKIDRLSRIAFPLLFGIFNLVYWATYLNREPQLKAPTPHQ
Procedure, shortened: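 Radioligand binding to bovine cerebellar membranes in agonist format, read by filter-based scintillation counting after 1 h. Primary screen in duplicate at 25 uM, with actives followed in concentration series. Gain of signal versus DMSO.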

[7] = target: human Constitutive Androstane Receptor (CAR), NR1I3 (gene 9970) (UniProt Q14994); test: NVS_NR_hCAR_Antagonist: NovaScreen (NVS) Nuclear Receptor Binding Assay for human Constitutive Androstane Receptor Antagonism (CAR) (AID 2283344)
Chain of human Constitutive Androstane Receptor (CAR), NR1I3 (gene 9970) (Q14994 whole entry, looked up): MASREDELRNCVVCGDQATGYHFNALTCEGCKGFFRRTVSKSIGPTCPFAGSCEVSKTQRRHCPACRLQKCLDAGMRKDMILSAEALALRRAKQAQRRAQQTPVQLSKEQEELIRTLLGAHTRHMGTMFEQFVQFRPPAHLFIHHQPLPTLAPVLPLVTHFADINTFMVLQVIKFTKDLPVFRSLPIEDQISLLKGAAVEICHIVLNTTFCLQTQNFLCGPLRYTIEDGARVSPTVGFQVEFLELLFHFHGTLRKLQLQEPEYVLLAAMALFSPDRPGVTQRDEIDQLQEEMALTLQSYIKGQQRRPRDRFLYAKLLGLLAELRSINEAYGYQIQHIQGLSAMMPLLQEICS
Procedure, shortened: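 Single 25 uM duplicate primary screen, with concentration-series follow-up on actives. Cell-free binding format run in antagonist mode, TR-FRET signal taken 1 h post-dose; activity is signal loss relative to DMSO.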

[8] = target: Bile acid receptor (Homo sapiens) (UniProt Q96RI1); test: NVS_NR_hFXR_Antagonist: NovaScreen (NVS) Nuclear Receptor Binding Assay for human Farnesoid X Receptor Antagonism (FXR) (AID 2283350)
Chain of Bile acid receptor (Homo sapiens) (Q96RI1 whole entry, looked up): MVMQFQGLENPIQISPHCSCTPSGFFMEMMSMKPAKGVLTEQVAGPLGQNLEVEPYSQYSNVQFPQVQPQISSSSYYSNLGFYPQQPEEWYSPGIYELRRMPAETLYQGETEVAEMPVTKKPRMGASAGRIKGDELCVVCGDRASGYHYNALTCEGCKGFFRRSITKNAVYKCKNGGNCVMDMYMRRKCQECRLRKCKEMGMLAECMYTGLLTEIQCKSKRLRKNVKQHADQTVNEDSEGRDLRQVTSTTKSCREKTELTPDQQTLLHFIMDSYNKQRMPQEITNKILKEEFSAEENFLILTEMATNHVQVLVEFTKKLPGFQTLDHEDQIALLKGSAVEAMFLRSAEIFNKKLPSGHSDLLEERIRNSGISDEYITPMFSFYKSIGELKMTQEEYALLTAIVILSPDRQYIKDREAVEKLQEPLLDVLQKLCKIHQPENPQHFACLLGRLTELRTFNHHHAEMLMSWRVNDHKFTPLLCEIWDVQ
Procedure, shortened: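 Antagonist-format time-resolved FRET binding assay with extracted human receptor protein, read 1 hour after compound addition. Compounds first screened at 25 uM in duplicate, then actives tested in concentration series, with loss of signal relative to DMSO.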

[9] = target: Androgen Receptor/SRC-1 Co-activator, AR (gene 367) (UniProt P10275); test: OT_AR_ARSRC1_0960: Odyssey Thera (OT) 16-hour HEK293T Protein-Complementation Assay for Androgen Receptor/SRC-1 Co-activator (AID 2283353);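 also: actives raise the signal above DMSO so potency reflects increased AR and SRC-1 complex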
Chain of Androgen Receptor/SRC-1 Co-activator, AR (gene 367) (P10275 whole entry, looked up, the tested form may be a part): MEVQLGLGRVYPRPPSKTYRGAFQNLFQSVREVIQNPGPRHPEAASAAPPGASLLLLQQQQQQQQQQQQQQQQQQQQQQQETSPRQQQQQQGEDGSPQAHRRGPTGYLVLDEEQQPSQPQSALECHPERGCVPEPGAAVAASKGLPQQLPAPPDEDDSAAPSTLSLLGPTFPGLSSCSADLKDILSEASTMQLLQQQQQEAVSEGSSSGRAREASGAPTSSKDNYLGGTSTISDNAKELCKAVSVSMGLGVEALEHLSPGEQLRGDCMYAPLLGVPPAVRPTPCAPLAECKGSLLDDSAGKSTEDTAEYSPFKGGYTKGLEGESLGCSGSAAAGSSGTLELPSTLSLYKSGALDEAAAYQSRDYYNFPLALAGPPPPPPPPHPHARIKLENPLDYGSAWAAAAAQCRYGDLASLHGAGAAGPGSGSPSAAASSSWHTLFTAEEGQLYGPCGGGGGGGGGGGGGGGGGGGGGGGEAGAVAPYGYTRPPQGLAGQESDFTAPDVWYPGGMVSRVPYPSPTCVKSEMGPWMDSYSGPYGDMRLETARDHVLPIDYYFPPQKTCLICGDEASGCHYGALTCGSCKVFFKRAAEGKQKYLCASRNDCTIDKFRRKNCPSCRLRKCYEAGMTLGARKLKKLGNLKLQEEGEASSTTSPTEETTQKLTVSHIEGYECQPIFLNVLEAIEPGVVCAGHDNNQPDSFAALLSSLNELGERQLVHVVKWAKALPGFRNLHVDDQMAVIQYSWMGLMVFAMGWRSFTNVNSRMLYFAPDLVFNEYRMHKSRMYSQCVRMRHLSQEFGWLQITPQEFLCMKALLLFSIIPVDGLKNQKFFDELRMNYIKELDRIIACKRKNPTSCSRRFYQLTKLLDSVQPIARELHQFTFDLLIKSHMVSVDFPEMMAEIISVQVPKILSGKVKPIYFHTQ
Procedure, shortened: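 Sixteen-hour cell assay: Venus halves fused to AR and SRC-1 in HEK293T report binding. Images at 488/635 nm give an N/C ratio in the 488 nm channel over ≥400 cells, analysed as signal increase over DMSO.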

[10] = target: Androgen Receptor/SRC-1 Co-activator, AR (gene 367) (UniProt P10275); test: OT_AR_ARSRC1_0480: Odyssey Thera (OT) 8-hour HEK293T Protein-Complementation Assay for Androgen Receptor/SRC-1 Co-activator (AID 2283354);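 also: hits raise the complementation signal above DMSO so AC50 marks enhancers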
Procedure, shortened: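 After 8 h dosing, stably expressing HEK293T cells with split-Venus AR/SRC-1 fusions were imaged (488, 635nm). The 488nm N/C ratio per image gave the endpoint, analysed in the positive direction against DMSO.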

[11] = target: Glutamate receptor ionotropic, kainate 1 (Rattus norvegicus) (UniProt P22756); test: NVS_IC_rKAR: NovaScreen (NVS) Ion Channel Assay for rat Kainic Acid Receptors (KAR) (AID 2283334; active = hit-call score of the fitted dose curve at least 0.9, where 1 is the maximum; inactive = score below 0.9)
Procedure, shortened: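 Rat forebrain membrane preparation incubated 1 h with radioligand and test chemical; bound signal read by filtration and scintillation. Single-concentration screen at 25 uM, then concentration series to 50 uM maximum.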

[12] = target: Estrogen receptor (Homo sapiens) + Estrogen receptor beta (Homo sapiens) (UniProt P03372+Q92731); test: OT_ER_ERaERb_0480: Odyssey Thera (OT) 8-hour HEK293T Protein-Complementation Assay for Estrogen Receptor-alpha/-beta Heterodimer (AID 2283352)
Chain of Estrogen receptor (Homo sapiens) + Estrogen receptor beta (Homo sapiens) (P03372 whole entry, looked up, the tested form may be a part): as the sequence (P03372 whole entry, looked up, the tested form may be a part) above
Chain of Estrogen receptor (Homo sapiens) + Estrogen receptor beta (Homo sapiens) (Q92731 whole entry, looked up, the tested form may be a part): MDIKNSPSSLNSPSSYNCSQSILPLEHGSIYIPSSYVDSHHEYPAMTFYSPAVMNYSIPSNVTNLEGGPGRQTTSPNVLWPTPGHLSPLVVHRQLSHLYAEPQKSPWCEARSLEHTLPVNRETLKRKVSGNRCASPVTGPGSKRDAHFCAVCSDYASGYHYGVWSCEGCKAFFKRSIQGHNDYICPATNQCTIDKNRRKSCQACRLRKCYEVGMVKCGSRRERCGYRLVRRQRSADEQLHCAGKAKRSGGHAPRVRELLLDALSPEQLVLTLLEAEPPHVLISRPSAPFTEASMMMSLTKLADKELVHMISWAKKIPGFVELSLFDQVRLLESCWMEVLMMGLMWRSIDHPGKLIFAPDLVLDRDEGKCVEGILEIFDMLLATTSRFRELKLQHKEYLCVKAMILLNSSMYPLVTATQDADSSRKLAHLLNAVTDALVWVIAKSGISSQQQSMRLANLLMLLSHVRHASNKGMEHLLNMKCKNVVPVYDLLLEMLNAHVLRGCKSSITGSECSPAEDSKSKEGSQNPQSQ
Procedure, shortened: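 Human HEK293T cells were treated for 8 hours and receptor heterodimerisation was detected through reconstitution of a fluorescent reporter split between ER-alpha and ER-beta ligand-binding domains. Activity was analysed as gain of signal against DMSO.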

[13] = target: Small conductance calcium-activated potassium channel protein 1 (Rattus norvegicus) (UniProt P70606); test: NVS_IC_rKCaCh: NovaScreen (NVS) Ion Channel Assay for rat Potassium Channel, Ca2+ Act., VI (KCaCh) (AID 2283336)
Procedure, shortened: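 Filter-based scintillation counting of radioligand bound to rat forebrain membrane preparations, measured 1 h after compound addition. Primary screen used 25 uM in duplicate, with concentration-response follow-up; signal decrease relative to DMSO marks activity.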

[14] = system: guinea pig Histamine Receptor (H2), gene 100729734; test: NVS_GPCR_gH2: NovaScreen (NVS) G Protein-Coupled Receptor Assay for guinea pig Histamine Receptor (H2) (AID 2283342)
Procedure, shortened: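 Guinea pig striatal membrane preparation with specific radioligand; bound counts measured by filtration and scintillation 1 h post-dosing, DMSO as baseline. Chemicals passing a 25 uM duplicate screen were titrated to a 50 uM maximum.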

NCBI gene 100848466 = test: NVS_NR_bPR: NovaScreen (NVS) Nuclear Receptor Binding Assay for bovine Progextron Receptor (PR) (AID 2283343);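 also: actives lower bound radioligand signal below DMSO meaning displacement of the label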
Procedure, shortened: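 Steps: bovine uterine membranes were dosed with chemical alongside radioligand, incubated 18 hours, then radiodetected by scintillation counting. Initial testing used 25 uM in duplicate; confirmed actives were rerun as concentration series.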

[15] = target: Bile acid receptor (Homo sapiens) (UniProt Q96RI1); test: NVS_NR_hFXR_Agonist: NovaScreen (NVS) Nuclear Receptor Binding Assay for human Farnesoid X Receptor Agonism (FXR) (AID 2283347)
Procedure, shortened: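 Agonist-mode FXR assay read by time-resolved FRET 1 h after compound addition, using isolated human receptor protein without cells. Duplicate 25 uM single-point primary screen, concentration series for confirmed actives; DMSO as baseline.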

Measured: AC50

Cc1cc(-c2ccc(N)c(C)c2)ccc1N
active: [1] 13.7 µM | [2] 888 nM and 16 µM | [3] 15.3 nM | [5] 72.3 µM
inactive: [3] | [4] | [5]

c1cc2ccc3cccc4ccc(c1)c2c34
inactive: [6] | [7] | [4] | [8] | [5] | [9] | [10]

COS(=O)(=O)OC
inactive: [11] | [4] | [5]

NS(=O)(=O)C(F)(F)C(F)(F)C(F)(F)C(F)(F)C(F)(F)C(F)(F)C(F)(F)C(F)(F)F
active: [5] 76 µM | [12] 72.1 µM | [9] 68.4 µM
inactive: [6] | [4] | [10]

c1ccc(-c2ccccc2)cc1
inactive: [13] | [3] | [4] | [5] | [12] | [9] | [10]

Cc1ccc(O)c(C)c1
inactive: [1] | [3] | [4] | [5] | [12]

C[C@]12CCC(=O)C=C1CC[C@@H]1[C@@H]2CC[C@@]2(C)[C@H]1CC[C@]2(C)O
inactive: [14] | [15] | [4] | [5]
active: NCBI gene 100848466 0.149 µM | [2] 2.09 nM and 6.55 nM | [3] 6.34 µM and 6.28 µM and 6.19 µM

CC(C)(c1ccccc1)c1ccc(O)cc1
inactive: [1] | [13]
active: NCBI gene 100848466 19.2 µM | [2] 25 µM | [4] 11.9 µM and 12 µM and 12.1 µM | [5] 11.9 µM and 12 µM | [12] 2.01 µM and 11.9 µM
